For 17 molecules, outcome and AC50 results are on record in PubChem BioAssay (EPA / NIEHS).

Calls of active or inactive are those of the source. How the source made its calls: active means hit-call score of the fitted dose curve at least 0.9, where 1 is the maximum; inactive means score below 0.9.

This assay can be described thus: CEETOX_H295R_MTT_cell_viability: Viability Assessment in the CeeTox HT-H295R MTT Assay (AID 2283718).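 On AC50: curve fitted both ways so AC50 may mark viability loss or gain.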 Here is the method: CEETOX_H295R is a cell-based, multiplexed-readout assay that uses H295R, a human adrenal gland cell line, with measurements taken at 48 hours after chemical dosing in a 96-well plate.CEETOX_H295R_MTT_cell_viability is one of 23 assay component(s) measured or calculated from the CEETOX_H295R assay. It is designed to make measurements of cell number, a form of viability reporter, as detected with […] signals by MTT cytotoxicity assay technology.The assay component endpoint CEETOX_H295R_MTT_cell_viability was analyzed with bidirectional fitting relation to DMSO as the negative control and baseline of activity. Using a type of viability reporter in the MTT cytotoxicity assay, gain or loss-of-signal activity can be used to monitor cellular processes to understand changes in proliferation. To generalize the intended target to other relatable targets, this assay endpoint is annotated to cell cycle, where the subfamily is proliferation.
Cell culture and media preparation procedures were conducted in accordance with OECD Test No. 456 guidelines, with minor modifications. H295R cells (ATCC CRL-2128) were expanded for 5 passages and frozen in batches in liquid nitrogen. Prior to the steroidogenesis assay, H295R cells were thawed and passed at least 4 times. The maximum passage was 10. Cells were maintained in a 1:1 mixture of DMEM/F12 supplemented with 5ml/L ITS+ Premix (BD Bioscience) and 12.5 ml/L Nu-Serum (BD Bioscience). After seeding cells into 96-well plates at 50-60% confluency, cells were allowed to adhere overnight. Prior to chemical testing, culture medium was replaced with 175 uL medium containing 10 uM forskolin to stimulate steroidogenesis for 48 hours. Following prestimulation, forskolin medium was replaced with medium containing test chemical solubilized in DMSO (ensuring a final concentration of 0.1% DMSO). Test chemicals were incubated for 48 hours, then the medium was removed and split into 2 vials containing approximately 75uL each, and stored at -80 C prior to hormone analysis. For steroid quantification, media samples were shipped to OpAns, LLC (Durham, NC) on dry ice, and samples were thawed to room temperature prior to liquid-liquid extraction. Steroid hormones were extracted from media samples using methyl tertbutyl ether (MTBE). An extra derivatization with dansyl chloride was included for estrogen (estrone and estradiol) detection only. Steroid hormones were separated by HPLC, eluted using a reverse phase C18 gradient with electrospray positive ionization, followed by quantification by tandem mass spectrometry (MS/MS). Data were acquired on a MassHunter Workstation Acquisition version B03.01 (Agilent Technologies, Inc.) and processed using MassHunter Quantitative Analysis for QQQ. Accuracy was determined for each hormone analyte from 3 standards to determine upper and lower limits of quantification (ULOQ and LLOQ, respectively) using a 7-point standard curve. Precision and accuracy of the extraction and quantification methods were calculated as the percent relative standard deviation (%RSD) of the spiked standards and percent spiked standard recovered, respectively. The goal was to achieve 100% accuracy (i.e., recover all spiked-in standard at quantification with minimal loss during run time) and good precision (i.e., have %RSD <15% to ensure reproducibility). Test medium was removed following chemical exposure, and cell viability was evaluated in the same wells by MTT. MTT procedures were as follows: after removal of test medium, 500 uL of 0.5 mg/ml of 3-[4,5-dimethylthiazol-2-y]2,5-diphenyltetrazoliumbromide solution was added to the cells. Following a 4-hour incubation at 37 C and 5% CO2 to allow formazan-crystal formation, the MTT solution was removed and blue formazan salt crystals were solubilized using 500uL anhydrous isopropanol with shaking for 20 minutes. Absorbance was read at 570 and 650nm using a Packard Fusion microplate reader. […]
`CC(C)(C)NC(=O)[C@H]1CC[C@H]2[C@@H]3CC[C@H]4NC(=O)C=C[C@]4(C)[C@H]3CC[C@]12C`: the outcome was inactive.

In the case of `O=C(OCc1ccccc1)c1ccc(O)cc1`, the AC50 is 10.6 µM (active). Still for that read-out and setting: the figure for `CCN1CN(CC)CN(CC)C1` is 0.396 µM (active).

With `CCOC(=O)C1=NN(c2ccc(Cl)cc2Cl)C(C)(C(=O)OCC)C1` (configuration not stated), the molecule was called inactive.

As to `C=C[C@@]1(C)CC(=O)[C@]2(O)[C@@]3(C)[C@@H](O)CCC(C)(C)[C@@H]3[C@H](O)[C@H](OC(C)=O)[C@@]2(C)O1`, the result was inactive.

Turning to `COc1ccc(-c2coc3cc(O)cc(O)c3c2=O)cc1`, the result was inactive. Still for that read-out and setting: in the case of `CCCCC1C(=O)N(c2ccccc2)N(c2ccccc2)C1=O` it was “inactive”; in that of `CCCC=C(C=O)CC`, “inactive”; in that of `N#Cc1ccc(C(c2ccc(C#N)cc2)n2cncn2)cc1`, “inactive”. Still for that read-out and setting: in the case of `CC(C)c1ccc(O)c(C(C)C)c1` it was “inactive”. On to `COc1ccc(C(=O)/C(Br)=C\C(=O)O)cc1`, for which the AC50 is 76.4 µM (active). On to `CC(C)(c1ccccc1)c1ccc(Nc2ccc(C(C)(C)c3ccccc3)cc2)cc1`, for which the AC50 is 86 µM (active). On to `O=C(O)c1cc(O)c2ccccc2c1O`, for which the call was inactive. Same read-out and setting: the entry for `COc1ccc(C(=O)c2ccccc2)c(O)c1` is “inactive”; for `C=CC(=O)OCCCCCCOC(=O)C=C` it is “inactive”. Take `N#Cc1ccc(C2CCCc3cncn32)cc1` (configuration not stated): the molecule was classed as inactive. Regarding `CN(C)c1ccc2nc3ccc(=[N+](C)C)cc-3sc2c1`, the molecule was called inactive.

As usually defined, the AC50 is the midpoint of the concentration-response curve, whichever way the signal moves.
